Giardia killer: Small Molecules that selectively kill Giardia lamblia: qHTS; activity change, % at 7.66 µM, hits read low; Giardia lamblia trophozoite viability; 0.15% of 340,000 active; in the data active means activity change below about -80%; inconclusive means between about -30% and that limit;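 further: parasites exposed to compound for two days anaerobically before the ATP read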
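Killing of trophozoites was scored by loss of ATP luminescence after a 48 hrs anaerobic exposure to compounds at 37 deg C, using 100 cells per well.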
TDP1 cell noCPT: qHTS for Inhibitors of human tyrosyl-DNA phosphodiesterase 1 (TDP1): qHTS in cells in absence of CPT; Potency, µM (highest dose often 46.2 µM), hits mostly inhibitors; 15% of 420,000 active; DT40 Tdp1-/- hTDP1 cells, no CPT, ATP luminescence, 48 h; further: nearly all actives have a fitted effect of over 55% in size
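Cells were dispensed at 400 per well, compounds added by pin tool, plates incubated ≥48 hr at 37 °C, then CellTiter-Glo added for 30 min at room temperature before luminescence reading. Line: DT40 Tdp1-/- complemented with hTDP1; camptothecin omitted.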
ELG1 repair inh: qHTS screen for small molecules that inhibit ELG1-dependent DNA repair in human embryonic kidney (HEK293T) cells expressing luciferase-tagged ELG1; HEK293T ELG1-luciferase reporter, luminescence, 16 h; DNA damage induced by 5-fluorouridine; Potency, µM (highest dose often 46.1 µM), hits mostly inhibitors; 2.3% of 330,000 active; AID 504467, 2011; further: nearly all actives have a fitted effect of over 55% in size
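DMSO vehicle served as the neutral condition. Each well held 2,000 cells given 5-fluorouridine plus compound; after 16 hr at 37 °C/5% CO2, ONE-Glo was added and luciferase measured 30 min later.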
IL-1B inflam inh: qHTS for Inhibitors of Inflammasome Signaling: IL-1-beta AlphaLISA Primary Screen; THP-1 LPS/ATP IL-1B secretion, AlphaLISA, 16 h; hits give low values; activity change, % at 57.5 µM; 4.7% of 360,000 active; AID 743279, 2014; in the data active means activity change below about -50%; inconclusive means mostly about -30% to -49%
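Secreted IL-1B measured by AlphaLISA bead assay after 16 h compound exposure of THP-1 cells; compounds (final up to 57.5 uM) added 1 h before LPS (250 ng/mL) and ATP (1.25 mM) stimulation; lower signal means less secretion.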
TDP1 cell CPT: qHTS for Inhibitors of human tyrosyl-DNA phosphodiesterase 1 (TDP1): qHTS in cells in presence of CPT | chicken DT40 Tdp1-/-;hTDP1 cells + 20 nM CPT, ATP luminescence, 48 h | Potency, µM (doses to about 46.2 µM), most hits filed as inhibitors | 12% of 420,000 active; further: nearly all actives have a fitted effect of over 55% in size
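Chicken DT40 Tdp1-/- cells complemented with human TDP1, 400 cells/well, exposed to compounds plus 20 nM camptothecin for at least 48 h at 37 C; viability read as ATP content by CellTiter-Glo luminescence.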
TDP1 inh: qHTS Assay for Inhibitors of Tyrosyl-DNA Phosphodiesterase (TDP1); recombinant TDP1, AlphaScreen DNA substrate cleavage; 0.28% of 350,000 active; AID 485290, 2010; Tyrosyl-DNA phosphodiesterase 1 (Homo sapiens), Q9NUW8; Potency, µM (doses to about 130 µM), usual class: inhibitors; further: nearly all actives have a fitted effect of over 40% in size
Target sequence (Q9NUW8 whole entry, looked up): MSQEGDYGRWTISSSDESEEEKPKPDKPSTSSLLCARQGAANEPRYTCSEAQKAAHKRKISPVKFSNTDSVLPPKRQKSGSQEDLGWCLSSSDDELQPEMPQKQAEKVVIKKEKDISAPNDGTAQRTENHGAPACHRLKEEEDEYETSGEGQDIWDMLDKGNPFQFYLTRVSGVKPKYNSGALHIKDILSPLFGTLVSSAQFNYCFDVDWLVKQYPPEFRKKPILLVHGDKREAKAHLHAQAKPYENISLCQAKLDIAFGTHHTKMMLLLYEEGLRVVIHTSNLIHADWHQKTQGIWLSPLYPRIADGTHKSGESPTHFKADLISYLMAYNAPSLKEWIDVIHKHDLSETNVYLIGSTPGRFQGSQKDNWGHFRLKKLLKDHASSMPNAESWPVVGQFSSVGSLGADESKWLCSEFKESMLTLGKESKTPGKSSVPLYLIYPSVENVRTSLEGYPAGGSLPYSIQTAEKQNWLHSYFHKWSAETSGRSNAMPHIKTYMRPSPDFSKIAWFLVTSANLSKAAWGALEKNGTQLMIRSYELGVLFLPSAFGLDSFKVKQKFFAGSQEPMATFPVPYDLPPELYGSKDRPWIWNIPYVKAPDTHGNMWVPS
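Here, a 5' biotin and 3' phosphotyrosine-FITC DNA oligonucleotide reports Tdp1 activity: intact substrate bridges AlphaScreen beads, while cleavage leaves a 3' phosphate and drops signal. All incubations at room temperature.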
Of the large screens only hits and unclear results are named; the others gave an inactive call. Only some compounds are listed: those with a hit (about 19% of all), similar ones and a draw of the others. Unless noted, the call rests on the fitted dose curve; in most records, active means well fitted curve in the direction sought with a large enough effect; inconclusive means small, poorly fitted or top-dose-only effect, or another doubt; inactive means no such curve, though single readings can be large; an effect the other way counts as inactive or inconclusive.

COC(=O)[C@@]12C[C@@H](CC(=O)N3CCCC3)C(=O)N(Cc3cccc4ccccc34)C1=CCC(C)(C)C2	TDP1 cell noCPT inconclusive, TDP1 cell CPT inconclusive (no result: Giardia killer, ELG1 repair inh, TDP1 inh)
COc1ccc(N(C(=O)c2snc(C(N)=O)c2N)C(C(=O)NC2CCCC2)c2ccco2)c(OC)c1 (centres undefined)	TDP1 cell noCPT 23µM, IL-1B inflam inh -70, TDP1 cell CPT inconclusive
OC(COc1ccc2ccccc2c1)CN1CCCC1 (centres undefined)	none
CCn1cc2nc(SCC(=O)Nc3ccc(OC)c(OC)c3)n(Cc3ccc(Cl)cc3)c(=O)c2n1	TDP1 cell noCPT inconclusive, TDP1 cell CPT 18µM (no result: Giardia killer, ELG1 repair inh, IL-1B inflam inh)
O=[N+]([O-])c1c(Nc2ccccn2)cc(Cl)c2nonc12	TDP1 cell noCPT 5.2µM, ELG1 repair inh inconclusive, IL-1B inflam inh -101, TDP1 cell CPT 1.8µM
CCn1c(O)c(/C=N/N=C2CCCC2)c2ccc(C3=NNC(=O)CC3)cc21	TDP1 cell CPT inconclusive
O=C1NC[C@H](Cc2ccccc2)N(C[C@H]2CCCN2C[C@H](Cc2ccc(O)cc2)N2C[C@H](Cc3ccc(O)cc3)N(CC3CCCCCC3)C(=O)C2=O)C1=O	TDP1 cell noCPT inconclusive, IL-1B inflam inh inconclusive, TDP1 cell CPT inconclusive (no result: ELG1 repair inh, TDP1 inh)
Cc1ccc(C(=O)N2CCOCC2)cc1[N+](=O)[O-]	none
CCC1CCCCN1C(=O)CCCOc1ccccc1 (centres undefined)	TDP1 cell noCPT inconclusive, ELG1 repair inh inconclusive, TDP1 cell CPT 23µM
CCC(=O)N1CCCN(S(=O)(=O)c2ccc(C)cc2)C1c1ccc(OC)cc1 (centres undefined)	TDP1 cell noCPT 15µM (no result: TDP1 inh)
COC(=O)c1c[n+]([O-])ccc1OC	none (no result: Giardia killer, ELG1 repair inh, TDP1 inh)
CCOC(=O)C1CCN(c2cc(C)nc3ccc(OC)cc23)CC1	TDP1 cell noCPT 16µM, ELG1 repair inh inconclusive, TDP1 cell CPT inconclusive
O=C(NCCSc1c(-c2ccc(Cl)cc2)[nH]c2ccccc12)c1ccc(S(=O)(=O)N2CCOCC2)cc1	TDP1 cell noCPT 3.66µM, TDP1 cell CPT 3.66µM (no result: Giardia killer, ELG1 repair inh, IL-1B inflam inh)
CCCSc1ccc([C@H]2N[C@@](C)(C(=O)OC)[C@H]3C(=O)N(C)C(=O)[C@@H]23)cc1	none
CCCOc1ccc(-c2csc3nc[nH]c(=O)c23)cc1	TDP1 cell noCPT inconclusive, ELG1 repair inh inconclusive, TDP1 cell CPT inconclusive
COc1cc(CCCN2CCNC[C@@H]2Cc2ccccc2)cc(OC)c1OC	Giardia killer inconclusive
COc1cc(-c2nnc(SCC3(c4ccccc4)OCCO3)o2)cc(OC)c1OC	TDP1 cell noCPT inconclusive, ELG1 repair inh inconclusive, TDP1 cell CPT inconclusive
C=CCN(C1CCCCC1)S(=O)(=O)c1ccc2c(c1)oc(=O)n2C	TDP1 cell noCPT inconclusive, TDP1 cell CPT 8.2µM
Cc1ccccc1OCC(=O)NNC(=O)Cn1[nH]c(=O)c2ccccc2c1=O	TDP1 cell noCPT inconclusive, TDP1 cell CPT 8.2µM
COc1cc[n+]([O-])cc1[N+](=O)[O-]	TDP1 cell noCPT 2.3µM, TDP1 cell CPT inconclusive (no result: ELG1 repair inh, TDP1 inh)
CCOc1ccc2c(ccc(/C=C/c3cc(C)c4cccnc4c3O)[n+]2C)c1	TDP1 cell noCPT 5.17µM, IL-1B inflam inh inconclusive, TDP1 cell CPT 2.59µM (no result: ELG1 repair inh, TDP1 inh)
COc1ccc(NC(=O)c2cc(-c3cc(Cl)ccc3OC)n[nH]2)cc1OC	TDP1 cell noCPT inconclusive, IL-1B inflam inh -64.7, TDP1 cell CPT 20.6µM (no result: Giardia killer, ELG1 repair inh, TDP1 inh)
Cc1cccc(N2CCN(C(=O)CCCn3c(=S)[nH]c4cc5c(cc4c3=O)OCO5)CC2)c1C	TDP1 cell noCPT inconclusive, ELG1 repair inh 10µM, TDP1 cell CPT inconclusive
